# Reference: the antibiotic and cytotoxicity screens of Wong et al. (2023)
# Screen size: about 39,000 compounds; about 1,500 (3.8%) were called active. Shown is part of a subset that was picked to be rich in actives.
# Test system: HSkMC (human skeletal muscle cells)
# Assay: cytotoxicity call (relative viability < 0.9)
# Details: 10 µM
row,Structure (SMILES),cytotoxicity call
1,O=C(C[C@@H]1CC[C@@H]2NC[C@@H](O)COC[C@H]2O1)NCCN1CCCC1,inactive
2,C[C@H]1CN([C@@H](C)CO)C(=O)c2cc(NC(=O)Nc3ccc(C(F)(F)F)cc3)ccc2O[C@@H]1CN(C)Cc1ccc(Oc2ccccc2)cc1,inactive
3,C[C@@H]1CN([C@H](C)CO)C(=O)Cc2cc(NC(=O)Nc3ccc4c(c3)OCO4)ccc2O[C@@H]1CN(C)C(=O)Nc1cccc2ccccc12,inactive
4,C[C@H]1CCCCO[C@H](CN(C)Cc2ccc(Cl)c(Cl)c2)[C@@H](C)CN([C@@H](C)CO)C(=O)c2cc(NS(=O)(=O)c3ccc(F)cc3)ccc2O1,active
5,C[C@@H]1CN([C@H](C)CO)C(=O)Cc2cc(NC(=O)Cc3cn(C)c4ccccc34)ccc2O[C@@H]1CN(C)Cc1ccc(C(F)(F)F)cc1,inactive
6,CC(C)(O)C#Cc1ccc([C@H]2[C@@H](CO)N3CCCCN(S(C)(=O)=O)C[C@@H]23)cc1,inactive
7,C[C@@H]1CN([C@@H](C)CO)C(=O)c2cccc(NC(=O)c3ccc(-c4nccs4)cc3)c2O[C@H]1CN(C)Cc1ccc(C(F)(F)F)cc1,inactive
8,C[C@@H]1CCCCO[C@H](CN(C)C(=O)Nc2cccc3ccccc23)[C@H](C)CN([C@H](C)CO)C(=O)c2cc(NS(=O)(=O)c3cn(C)cn3)ccc2O1,active
9,Cc1ccc(S(=O)(=O)Nc2ccc3c(c2)C(=O)N([C@@H](C)CO)C[C@H](C)[C@H](CN(C)C(=O)Nc2ccc(C(F)(F)F)cc2)OCCCC[C@H](C)O3)cc1,inactive
10,C[C@@H]1CN([C@@H](C)CO)C(=O)c2cc(-c3cccnc3)cnc2O[C@@H]1CN(C)Cc1ccc(-c2ccccc2)cc1,inactive
11,O=C1CSC(=S)N1,inactive
12,COc1ccc(NC(=O)Nc2ccc3c(c2)C(=O)N([C@H](C)CO)C[C@@H](C)[C@@H](CN(C)C(=O)NC(C)C)OCCCC[C@H](C)O3)cc1,inactive
13,Nc1c2c(nc3ccccc13)CCCC2,inactive
14,COc1cccc2c1C(=O)c1c(O)c3c(c(O)c1C2=O)C[C@@](O)(C(=O)CO)C[C@@H]3O[C@H]1C[C@H](N)[C@H](O)[C@H](C)O1,active
15,C[C@@H]1CN([C@H](C)CO)C(=O)c2cccc(NC(=O)c3ccc(-c4nccs4)cc3)c2O[C@@H]1CN(C)C(=O)Nc1ccc(C(F)(F)F)cc1,active
16,O=C(CN1CCOCC1)N[C@H]1CC[C@H](CCNC(=O)C2CCCCC2)O[C@@H]1CO,inactive
17,COc1ccc2c3c([nH]c2c1)[C@H](CO)N(C[C@]13CCN(CC1)C(=O)Nc1cccc(c1)F)C(=O)c1ccc(cc1)F,inactive
18,Cc1ccc(S(=O)(=O)N(C)C[C@@H]2Oc3ccc(NC(=O)Nc4ccc(C(F)(F)F)cc4)cc3C(=O)N([C@@H](C)CO)C[C@H]2C)cc1,inactive
19,C[C@H](CO)N1C[C@H](C)[C@H](CN(C)Cc2ccccc2)Oc2ccc(NC(=O)Nc3ccc(C(F)(F)F)cc3)cc2C1=O,inactive
20,C[C@H]1CN([C@@H](C)CO)C(=O)Cc2cc(NC(=O)Nc3cccc4ccccc34)ccc2O[C@@H]1CN(C)Cc1ccc(C(=O)O)cc1,inactive
21,Cc1noc(C)c1S(=O)(=O)Nc1ccc2c(c1)CC(=O)N([C@H](C)CO)C[C@H](C)[C@@H](CN(C)Cc1ccc(-c3ccccc3)cc1)O2,active
22,COc1ccc(S(=O)(=O)N(C)C[C@H]2Oc3ccc(NS(=O)(=O)c4ccc(C)cc4)cc3C(=O)N([C@H](C)CO)C[C@@H]2C)cc1,inactive
23,C[C@@H]1CN([C@H](C)CO)C(=O)c2cc(NS(=O)(=O)c3ccc(F)cc3)ccc2O[C@@H]1CN(C)Cc1ccc(Oc2ccccc2)cc1,active
24,C[C@H](CO)N1C[C@H](C)[C@H](CN(C)CC2CC2)OCCCC[C@H](C)Oc2ccc(NC(=O)Nc3cccc4ccccc34)cc2C1=O,inactive
25,Cc1ccc(S(=O)(=O)Nc2ccc3c(c2)CC(=O)N([C@H](C)CO)C[C@H](C)[C@@H](CN(C)Cc2ccc(Cl)c(Cl)c2)O3)cc1,inactive
26,C[C@H]1CN([C@@H](C)CO)C(=O)c2cc(NC(=O)Nc3ccc4c(c3)OCO4)ccc2O[C@H]1CN(C)Cc1ccc(C(F)(F)F)cc1,inactive
27,Nc1cc(=O)[nH]c(=O)n1-c1ccc(Cl)cc1,inactive
28,CC(C)NC(=O)Nc1ccc2c(c1)C(=O)N([C@@H](C)CO)C[C@H](C)[C@@H](CN(C)S(=O)(=O)c1ccccc1)O2,inactive
29,c1ccc2c(CSc3nc4ccccc4s3)cccc2c1,inactive
30,C[C@H]1CN([C@@H](C)CO)C(=O)c2cc(NC(=O)Cc3cn(C)c4ccccc34)ccc2O[C@@H]1CN(C)S(C)(=O)=O,inactive
